From PubChem BioAssay (EPA / NIEHS)
Where “and” joins values, the source holds several entries; their conditions need not be identical. Equal values may be shown once. More than one record can exist for a structure, and the calls need not agree. Calls of active or inactive are those of the source. The calls were made as follows: active = hit-call score of the fitted dose curve at least 0.9, where 1 is the maximum; inactive = score below 0.9.

Tests used:
Details in all cases: mRNA level, 48 h; actives raise or lower the signal
[1] = read-out: Glutathione S-Transferase (GSTA2), GSTA2 (gene 2939); assay: LTEA_HepaRG_GSTA2: Life Technologies and Expression Analysis (LTEA) Assay for Glutathione S-Transferase (GSTA2) using HepaRG (AID 2283497)
Method in brief: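 GSTA2 transcript levels came from Fluidigm TaqMan qRT-PCR normalized to three housekeeping genes, fitted in both directions against DMSO. HepaRG cultures received chemicals for 48 h in serum-free induction medium (0.5% DMSO), 8 half-log concentrations up to 100 uM, duplicate.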

[2] = read-out: Glutamate-cysteine ligase catalytic (GCLC), GCLC (gene 2729); assay: LTEA_HepaRG_GCLC: Life Technologies and Expression Analysis (LTEA) Assay for Glutamate-cysteine ligase catalytic (GCLC) using HepaRG (AID 2283498)
Method in brief: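 Expression by TaqMan qRT-PCR, normalized to three housekeeping genes (ACTB, GAPDH, POLR2A), with up- or down-regulation fitted against DMSO. HepaRG cells dosed in duplicate for 48 h with 8 half-log concentrations up to 100 uM, vehicle 0.5% DMSO.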

[3] = read-out: growth arrest and DNA damage 45 (GADD45G), GADD45G (gene 10912); assay: LTEA_HepaRG_GADD45G: Life Technologies and Expression Analysis (LTEA) Assay for growth arrest and DNA damage 45 (GADD45G) using HepaRG (AID 2283499)
Method in brief: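 GADD45G transcript level by qRT-PCR (housekeeping-normalized: ACTB, GAPDH, POLR2A) after 48 h chemical treatment of a single HepaRG lot in serum-free induction medium; eight-point half-log series up to 100 uM in 0.5% DMSO, duplicates, up- or down-regulation scored.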

[4] = read-out: Glutamate-cysteine ligase regulatory (GCLM), GCLM (gene 2730); assay: LTEA_HepaRG_GCLM: Life Technologies and Expression Analysis (LTEA) Assay for Glutamate-cysteine ligase regulatory (GCLM) using HepaRG (AID 2283500)
Method in brief: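 Endpoint is GCLM transcript level by qRT-PCR, normalized to three housekeeping genes, after 48 h chemical exposure of human HepaRG cells (0.5% DMSO vehicle, top 100 uM, half-log dilutions). Fitting was bidirectional relative to DMSO.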

[5] = read-out: Heat shock 70 kDa protein 1 (HSPA1A), gene 3303; assay: LTEA_HepaRG_HSPA1A: Life Technologies and Expression Analysis (LTEA) Assay for Heat shock 70 kDa protein 1 (HSPA1A) using HepaRG (AID 2283502)
Method in brief: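 Cells were plated and cultured for 48 h, then switched to serum-free induction medium. Chemicals were added at eight half-log concentrations up to 100 uM for 48 h. RNA was then isolated and HSPA1A measured by qRT-PCR with bidirectional curve fitting against DMSO.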

[6] = read-out: Hypoxia-inducible factor 1-alpha (Homo sapiens) (UniProt Q16665); assay: LTEA_HepaRG_HIF1A: Life Technologies and Expression Analysis (LTEA) Assay for Hypoxia-inducible factor 1 (HIF1A) Trancription factor using HepaRG (AID 2283503)
Method in brief: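 HIF1A transcript level read by qRT-PCR (ACTB, GAPDH, POLR2A normalization) after 48 h chemical exposure of HepaRG cultures. Eight half-log concentrations, top 100 uM, 0.5% DMSO vehicle, duplicates; bidirectional curve fit against DMSO baseline.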

HGF (gene 3082) = assay: LTEA_HepaRG_HGF: Life Technologies and Expression Analysis (LTEA) Assay for Hepatocyte Growth Facto (HGF) using HepaRG (AID 2283505)
Method in brief: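 HGF transcript was quantified by TaqMan qRT-PCR against three housekeeping genes after 48 h treatment of HepaRG cells. Exposure ran in duplicate over eight half-log steps topping at 100 uM in 0.5% DMSO vehicle.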

[7] = read-out: Insulin Like Growth Factor 1 (IGF1), IGF1 (gene 3479); assay: LTEA_HepaRG_IGF1: Life Technologies and Expression Analysis (LTEA) Assay for Insulin Like Growth Factor 1 (IGF1) using HepaRG (AID 2283506)
Method in brief: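 Cells are thawed, plated and cultured 48 h, then exposed in duplicate to chemical (highest 100 uM, half-log steps, 0.5% DMSO) for another 48 h. Total RNA is analysed by Fluidigm qRT-PCR for IGF1 expression relative to vehicle.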

[8] = read-out: Intercellular Adhesion Molecule 1 (ICAM1), ICAM1 (gene 3383); assay: LTEA_HepaRG_ICAM1: Life Technologies and Expression Analysis (LTEA) Assay for Intercellular Adhesion Molecule 1 (ICAM1) using HepaRG (AID 2283507)
Method in brief: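 ICAM1 transcript levels measured by qRT-PCR, normalized to three housekeeping genes (ACTB, GAPDH, POLR2A), after 48 h chemical exposure of HepaRG cells. Duplicate eight-point half-log series from 100 uM in 0.5% DMSO; gain or loss fitted against vehicle.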

[9] = read-out: Cytochrome P450 7A1 (Homo sapiens) (UniProt P22680); assay: LTEA_HepaRG_CYP7A1: Life Technologies and Expression Analysis (LTEA) Assay for Cytochrome P450 7A1 (CYP7A1) using HepaRG (AID 2283496)
Method in brief: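 HepaRG, 48 h exposure, 8-pt half-log series from 100 uM, 0.5% DMSO vehicle, duplicates. Readout: TaqMan qRT-PCR mRNA vs three housekeeping genes; bidirectional curve fit against DMSO baseline.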

Measured: AC50

Chain of Hypoxia-inducible factor 1-alpha (Homo sapiens) (Q16665 whole entry, looked up): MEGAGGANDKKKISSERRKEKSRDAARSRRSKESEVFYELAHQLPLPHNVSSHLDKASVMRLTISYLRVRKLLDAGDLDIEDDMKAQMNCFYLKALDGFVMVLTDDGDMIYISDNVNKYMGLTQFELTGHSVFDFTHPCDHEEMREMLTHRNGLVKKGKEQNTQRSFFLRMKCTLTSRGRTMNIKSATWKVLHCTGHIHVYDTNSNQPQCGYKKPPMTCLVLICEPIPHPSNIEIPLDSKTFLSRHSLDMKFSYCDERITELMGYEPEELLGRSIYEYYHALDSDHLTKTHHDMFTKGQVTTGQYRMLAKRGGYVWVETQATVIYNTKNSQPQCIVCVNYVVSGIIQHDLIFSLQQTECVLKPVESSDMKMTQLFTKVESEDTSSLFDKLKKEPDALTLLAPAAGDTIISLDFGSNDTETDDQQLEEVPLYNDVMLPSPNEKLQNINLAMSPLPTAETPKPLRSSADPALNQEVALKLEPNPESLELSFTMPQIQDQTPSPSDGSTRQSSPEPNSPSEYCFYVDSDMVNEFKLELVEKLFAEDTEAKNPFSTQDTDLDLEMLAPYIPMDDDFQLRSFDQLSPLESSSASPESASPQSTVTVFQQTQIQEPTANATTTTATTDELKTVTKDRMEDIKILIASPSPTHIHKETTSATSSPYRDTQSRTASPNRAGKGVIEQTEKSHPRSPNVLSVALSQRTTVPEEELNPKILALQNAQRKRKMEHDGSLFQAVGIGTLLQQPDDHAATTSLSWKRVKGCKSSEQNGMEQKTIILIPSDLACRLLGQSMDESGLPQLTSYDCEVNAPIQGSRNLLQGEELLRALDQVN

C=C(C)C(=O)[O][Sn]([CH2]CCC)([CH2]CCC)[CH2]CCC
inactive: [1]
active: [2] 4.01 µM | [3] 1.21 µM | [4] 88.7 µM | [5] 89.6 µM | [6] 5.19 µM | HGF (gene 3082) 72 µM | [7] 1.2 µM | [8] 2.12 µM

CCC(C)(C)c1ccc(O)c(C(C)(C)CC)c1
inactive: [9] | [1] | [2] | [3] | [4] | [5] | [6] | HGF (gene 3082) | [7] | [8]

CCC(=O)C(CC(C)N(C)C)(c1ccccc1)c1ccccc1 (stereo unspecified)
inactive: [9] | [1] | [2] | [3] | [4] | [5] | [6] | HGF (gene 3082) | [7] | [8]

Oc1cccc2cccnc12
inactive: [9] | [1] | [2] | [3] | [4] | [5] | HGF (gene 3082) | [7] | [8]

O=C(O)C(Cl)(Cl)Cl
inactive: [9] | [1] | [2] | [3] | [4] | [5] | [6] | HGF (gene 3082) | [7] | [8]

CCOP(=S)(OCC)Oc1nc(Cl)c(Cl)cc1Cl
active: [9] 50 µM
inactive: [1] | [2] | [3] | [4] | [5] | [6] | HGF (gene 3082) | [7] | [8]

O=C(O)C(F)(F)C(F)(F)C(F)(F)C(F)(F)C(F)(F)C(F)(F)C(F)(F)C(F)(F)C(F)(F)C(F)(F)F
inactive: [2] | [3] | [4] | [5] | [6] | HGF (gene 3082) | [7] | [8]
active: [9] 46.5 µM | [1] 47.8 µM

O=C(Nc1ccc2[nH]ccc2c1)c1cc2cc(F)ccc2n1Cc1cccc(F)c1
active: [9] 30.7 µM | [1] 31.2 µM | [2] 23.6 µM | [4] 27.8 µM | [5] 90.7 µM | [6] 84.5 µM | [7] 33.1 µM | [8] 12.6 µM
inactive: [3] | HGF (gene 3082)

COc1cc(-c2ccc(N)c(OC)c2)ccc1N
inactive: [9] | [1] | [2] | [3] | [4] | [5] | [6] | HGF (gene 3082) | [8]
active: [9] 57.4 µM | [4] 50 µM | [5] 75 µM | [7] 39.4 µM and 34.4 µM

CC(C)(C)c1cc(O)ccc1O
inactive: [9] | [1] | [2] | [3] | [4] | [5] | HGF (gene 3082) | [7] | [8]

O=C(O)C(F)(F)C(F)(F)C(F)(F)C(F)(F)C(F)(F)C(F)(F)F
inactive: [9] | [1] | [2] | [3] | [4] | [5] | [6] | HGF (gene 3082) | [7] | [8]

O=C1C2(Cl)C3(Cl)C4(Cl)C(Cl)(Cl)C5(Cl)C3(Cl)C1(Cl)C5(Cl)C24Cl (stereo unspecified)
inactive: HGF (gene 3082)
active: [9] 20.6 µM | [1] 22.9 µM | [2] 93.3 µM | [3] 59 µM | [4] 88.5 µM | [5] 91.9 µM | [6] 92.5 µM | [7] 23.8 µM | [8] 91.4 µM

O=[N+]([O-])c1ccc(O)c([N+](=O)[O-])c1
active: [9] 25.6 µM | [1] 17 µM | [3] 90.6 µM | [4] 12.2 µM | [6] 44.8 µM | [7] 27.9 µM
inactive: [5] | HGF (gene 3082) | [8]

C=CC(=O)OCCCCCC(C)C
inactive: [9] | [1] | [2] | [3] | [4] | [5] | [6] | HGF (gene 3082) | [7] | [8]

CCCCCCCCc1ccc(O)cc1
inactive: [1] | [2] | [3] | [4] | [5] | [6] | HGF (gene 3082) | [7] | [8]

Cc1ccccc1N
inactive: [9] | [1] | [2] | [3] | [4] | [5] | [6] | HGF (gene 3082) | [7] | [8]

CC(C)(OO)c1ccccc1
inactive: [9] | [1] | [2] | [3] | [4] | [5] | [6] | HGF (gene 3082) | [7] | [8]

C[C@@H]1C[C@@H]([C@H](O)CC2CC(=O)NC(=O)C2)C(=O)[C@@H](C)C1
active: [1] 26.6 µM | [2] 33.3 µM | [3] 2.24 µM | [4] 17.9 µM | [5] 30.6 µM | [6] 9.18 µM | HGF (gene 3082) 71.7 µM | [7] 9.09 µM | [8] 11.9 µM

Cn1sc(Cl)cc1=O
inactive: [9] | [1] | [2] | [3] | [4] | [5] | [6] | HGF (gene 3082) | [7] | [8]

ClCC(Cl)CCl
inactive: [9] | [1] | [2] | [3] | [4] | [5] | [6] | HGF (gene 3082) | [7] | [8]

CCOP(=S)(OCC)SCSP(=S)(OCC)OCC
inactive: [1] | [4] | [5] | [6] | HGF (gene 3082) | [8]
active: [9] 9.92 µM | [2] 0.0663 µM | [3] 1.49 µM | [7] 0.0903 µM

O=c1[nH]c(=O)[nH]c(=O)[nH]1
inactive: [9] | [1] | [2] | [3] | [4] | [5] | [6] | HGF (gene 3082) | [7] | [8]

CC12CC1(C)C(=O)N(c1cc(Cl)cc(Cl)c1)C2=O (stereo unspecified)
active: [9] 16.9 µM | [7] 18.6 µM
inactive: [1] | [2] | [3] | [4] | [5] | [6] | HGF (gene 3082) | [8]

CC(C)(C)CC(C)(C)c1ccc(O)cc1
inactive: [9] | [1] | [2] | [3] | [4] | [5] | [6] | HGF (gene 3082) | [7] | [8]

ClC1(Cl)C2(Cl)C3(Cl)C4(Cl)C(Cl)(Cl)C5(Cl)C3(Cl)C1(Cl)C5(Cl)C24Cl (stereo unspecified)
inactive: [9] | [1] | [2] | [3] | [4] | [5] | [6] | HGF (gene 3082) | [7] | [8]

C[C@]12CCC(=O)C[C@@H]1CC[C@@H]1[C@@H]2CC[C@]2(C)[C@@H](O)CC[C@@H]12
inactive: [9] | [1] | [2] | [3] | [4] | [5] | [6] | HGF (gene 3082) | [7] | [8]

CN(C)N=O
inactive: [9] | [1] | [2] | [3] | [4] | [5] | [6] | HGF (gene 3082) | [7] | [8]

CCN1CCC2(CC1)COc1cc3c(cc12)N(C(=O)c1ccc(-c2ccc(-c4nnc(C)o4)cc2C)cc1)CC3
active: [1] 75.2 µM | [2] 25.4 µM | [3] 74 µM | [4] 26.8 µM | [5] 16.6 µM | [6] 27.7 µM | [7] 14.5 µM | [8] 11.1 µM
inactive: [9] | HGF (gene 3082)

CC(=O)[O][Hg][c]1ccccc1
active: [1] 25.4 µM | [2] 23.1 µM | [3] 82.8 µM | [4] 23 µM | [5] 50 µM | HGF (gene 3082) 2.1 µM | [7] 23.1 µM | [8] 0.558 µM
inactive: [6]

NC(=O)O
inactive: [9] | [1] | [2] | [3] | [4] | [5] | [6] | HGF (gene 3082) | [7] | [8]

CC(C)(c1ccccc1)c1ccc(O)c(C(C)(C)c2ccccc2)c1
inactive: [1] | [2] | [3] | HGF (gene 3082)
active: [9] 58.2 µM | [4] 50 µM | [5] 50 µM | [6] 90.2 µM | [7] 50 µM | [8] 50 µM
